# Compound activity (PubChem)
# DT40 TDP1 CPT = growth inhibition of DT40 Tdp1-/-;hTDP1 cells with camptothecin (screen for TDP1 inhibitors). Potency, µM (top dose mostly 46.2 µM), inactives show at the top dose activity change, negative = growth inhibition, usual class: inhibitors. 420,000 tested, 12% active. chicken DT40 Tdp1-/-;hTDP1 cells + 20 nM CPT, ATP luminescence, 48 h; further: potency means the concentration at half of the fitted maximal effect; on the % scale 0 is the no-effect control and ±100 the full control effect; nearly all actives have a fitted effect of over 55% in size
#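 Chicken DT40 Tdp1-/- cells complemented with human TDP1, 400 cells/well, exposed to compounds plus 20 nM camptothecin for at least 48 h at 37 C; viability read as ATP content by CellTiter-Glo luminescence.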
# IL1B secr inh = inflammasome signaling inhibition, IL-1 beta readout; activity change, % at 57.5 µM; 360,000 tested, 4.7% active; THP-1 LPS/ATP IL-1B secretion, AlphaLISA, 16 h; stronger effect = lower value; in the data active means activity change below about -50%; inconclusive means mostly about -30% to -49%; further: on the % scale 0 is the no-effect control and ±100 the full control effect
#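 Secreted IL-1B measured by AlphaLISA bead assay after 16 h compound exposure of THP-1 cells; compounds (final up to 57.5 uM) added 1 h before LPS (250 ng/mL) and ATP (1.25 mM) stimulation; lower signal means less secretion.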
# ClpP mod = qHTS Assay for Activators of ClpP; ATP-dependent Clp protease proteolytic subunit (Bacillus subtilis (strain 168)), P80244; Potency, µM (highest dose often 57.5 µM), inactives show top-dose activity change, negative = active; AID 651965, 2013; purified B. subtilis ClpP, FRET peptide cleavage, 20 min; 340,000 tested, 1.9% active; active means well fitted falling curve with a large enough effect; inconclusive means small, poorly fitted or top-dose-only effect; inactive means no such curve, though single readings can be large or run the other way; further: potency means the concentration at half of the fitted maximal effect; the source files actives as falling curves though it sought activators and does not explain the sign; nearly all actives have a fitted effect of over 65% in size
# Target sequence (P80244 whole entry, looked up): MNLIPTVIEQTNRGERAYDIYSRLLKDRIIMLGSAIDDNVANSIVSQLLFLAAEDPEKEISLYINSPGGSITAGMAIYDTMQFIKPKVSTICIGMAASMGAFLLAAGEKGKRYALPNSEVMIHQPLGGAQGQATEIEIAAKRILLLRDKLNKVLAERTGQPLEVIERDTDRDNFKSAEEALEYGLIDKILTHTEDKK
#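 Purified B. subtilis ClpP, 10 microg/mL final in Tris/HCl pH8 with KCl, BSA, glycerol and Tween-20, cleaved an Abz/nitrotyrosine-quenched decapeptide. Fluorescence (ex 320, em 430) was read at 0 and 20 min at room temperature. Delta was normalized to 5.8 microM ADEP and DMSO/no-enzyme controls.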
# DRD3 agonist = activates the human D3 dopamine receptor | D3R DiscoveRx beta-arrestin cells, luminescence, 90 min | max activation, % | P35462 | AID 652048 | 410,000 tested, 0.58% active; in the data active means max activation above about 30%; further: 0% is about no effect
# Target sequence (P35462 whole entry, looked up): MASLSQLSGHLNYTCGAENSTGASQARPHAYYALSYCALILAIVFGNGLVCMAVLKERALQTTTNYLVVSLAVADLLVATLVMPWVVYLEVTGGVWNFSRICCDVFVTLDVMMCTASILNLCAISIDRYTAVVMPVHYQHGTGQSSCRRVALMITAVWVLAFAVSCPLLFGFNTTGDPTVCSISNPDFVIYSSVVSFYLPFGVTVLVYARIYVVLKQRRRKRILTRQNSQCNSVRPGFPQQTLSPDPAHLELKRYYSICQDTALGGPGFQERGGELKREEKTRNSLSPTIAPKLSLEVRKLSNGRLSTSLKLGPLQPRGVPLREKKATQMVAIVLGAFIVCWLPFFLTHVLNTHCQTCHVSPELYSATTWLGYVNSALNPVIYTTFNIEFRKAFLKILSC
#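 Agonist mode: compounds and dopamine controls were applied to plated cells for 90 min at 37 degrees C after an overnight attachment at 1500 cells/well. Luminescent read-out followed 30 - 60 minutes at room temperature with DiscoveRx detection reagent.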
# DT40 TDP1 no CPT = qHTS for Inhibitors of human tyrosyl-DNA phosphodiesterase 1 (TDP1): qHTS in cells in absence of CPT | Potency, µM (highest dose often 46.2 µM), for the others: top-dose activity change, negative = growth inhibition, usual class: inhibitors | DT40 Tdp1-/- hTDP1 cells, no CPT, ATP luminescence, 48 h | 420,000 tested, 15% active | AID 686978, 2013; further: potency means the concentration at half of the fitted maximal effect; on the % scale 0 is the no-effect control and ±100 the full control effect; nearly all actives have a fitted effect of over 55% in size
#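 Luminescent ATP content (CellTiter-Glo) served as the growth readout. Knockout chicken DT40 cells expressing human TDP1 were exposed to compounds without camptothecin for a minimum 48 hr at 37 °C.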
# D3 antag = blocks the human D3 dopamine receptor; AID 652054; D3R cells, DiscoveRx beta-arrestin luminescence, antagonist mode; stronger effect = lower value; 360,000 tested, 2.5% active; P35462; max response, negative = inhibition, %; in the data active means max response below about -50%; inconclusive means no clear call, values can overlap the other calls; further: on the % scale 0 is the no-effect control and ±100 the full control effect
#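 Cells plated overnight at 1500 cells/well, then exposed to library compounds with dopamine controls for 90 minutes at 37 degrees C. DiscoveRx reagent added for 30–60 minutes at room temperature; luminescence read, quantitative HTS format.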
# Active calls of the source: *; ? = inconclusive; / = no result given; ! = not active in a repeat; [ ] = another dose, or the depositor's remark. This is a sample that favours compounds with a hit; in the whole collection about 21% have one here. Unless noted, the call rests on the fitted dose curve; in most records, active means well fitted inhibition curve with a large enough effect; inconclusive means small, poorly fitted or top-dose-only effect; inactive means flat fitted curve, though single readings scatter.
SMILES,DT40 TDP1 CPT,IL1B secr inh,ClpP mod,DRD3 agonist,DT40 TDP1 no CPT,D3 antag
COc1ccc(NC(=O)Cn2c(=O)sc3ccccc32)cc1,1.4%,4.7,-1.9%,-2.8,-18.4%,-1.3
Clc1ccc(OCc2nc(-c3ccccn3)n[nH]2)cc1,?,58.3,-1.8%,-15.0,?,?
COc1cc2c(cc1OC)C(C)N(C(=O)c1ccc(C)o1)CC2 (configuration not stated),25.9µM*,-10.0,/,-3.5,20.6µM*,2.8
CCCN1CCC(=O)N([C@H](CN=[N+]=[N-])Cc2ccccc2)CC1,-19.7%,-2.3,-8.0%,-10.4,?,-8.9
O=c1cc(-c2ccccc2)cc(-c2ccccc2)n1O,20.6µM*,120.3,-22.0%,22.5,16.4µM*,28.9
COc1ccc(-c2c(=O)n(OCc3ccccc3[N+](=O)[O-])c3ccccc3[n+]2[O-])c(OC)c1,?,-8.7,/,-3.1,18.4µM*,-2.2
COc1ccc(OCC(=O)Nc2ccc3c(c2)nc(CN2CCN(C(C)=O)CC2)n3C)cc1,-5.5%,43.1,?,1.3,-4.7%,-10.3
COc1ccc2[nH]cc(C(O)CN3CCN(c4ccccc4F)CC3)c2c1 (configuration not stated),?,/,/,-24.8,?,-63.4*
O=C(C[C@@H]1CC[C@@H]2[C@H](COC[C@@H](O)CN2Cc2cc(F)ccc2F)O1)NCc1ccc(F)cc1,?,-4.8,-2.5%,3.1,?,5.5
CN(C)CCSc1nnc2sc3ccccc3n12,-8.2%,15.0,0.0%,-11.0,-22.6%,?
CCC(C(=O)Nc1ccccc1OC)n1c(C(=O)OC)cc2ccsc21 (configuration not stated),20.6µM*,-57.0*,-3.9%,-6.3,?,-22.5
Cc1ccc(OCCC(=O)OCC(=O)Nc2ccc3[nH]c(=O)[nH]c3c2)cc1,-0.4%,8.3,-1.9%,0.6,6.0%,24.6
CCOC(=O)c1c(S(=O)(=O)N2CCN(c3ccc(F)cc3)CC2)c(C)n(C)c1C,?,32.3,0.5%,2.2,3.9%,3.7
Cc1cc(C)cc(-n2c(SC(C)C(=O)NCc3ccc4c(c3)OCO4)nc3ccccc3c2=O)c1 (configuration not stated),13µM*,-14.3,-22.5%,2.2,14.6µM*,-0.8
CCOC(=O)c1c(C)nc2ccccn12,-6.4%,39.7,-0.7%,-8.1,-10.4%,-25.9
Cc1ccc2cc(C#N)c(SCC(=O)N3CCCc4ccccc43)nc2c1,13.2%,0.0,-0.8%,1.9,-4.1%,0.6
COc1ccc(OC)c(C(=O)N(Cc2cc3cccc(C)c3nc2N2CCC(O)CC2)C2CC2)c1,3.9%[9.04 µM],/,/,/,?,/
O=C1/C(=C/c2ccc(O)c([N+](=O)[O-])c2)SC(=S)N1Cc1ccccc1,?,8.6,/,19.4,18.4µM*,6.5
COc1ccc(CN(CCC(c2ccco2)C(C)C)C(C)=O)cc1OC (configuration not stated),?,-12.9,0.9%,-4.4,?,16.8
CCc1ccc(NC(=O)CN(c2cccc(C)c2)S(C)(=O)=O)cc1,?,-9.2,-1.0%,34.0*,?,8.0
COc1ccccc1Nc1nc(-c2ccc([N+](=O)[O-])cc2)nc2ccccc12,?,78.1,-0.6%,0.7,?,10.3
COc1ccc(C(O)c2nc(-c3ccccc3C)cs2)cc1 (configuration not stated),?,16.1,0.2%,-12.4,?,-94.6*
O=C(CC1C(=O)NCCN1Cc1ccc(-c2ccccc2)cc1)NC1CCC1 (configuration not stated),-27.6%,-20.9,-23.6%,2.4,14.6µM*,0.0
O=[N+]([O-])c1ccccc1C1Nc2cccc3cccc(c23)N1,7.31µM*,-65.9*,0.8%,-20.3,?,-104.0*
O=C(Nc1cccnc1)c1ccc(N2CCOCC2)c([N+](=O)[O-])c1,-18.6%,-24.4,-0.2%,-12.3,-12.7%,-19.6
SMILES,DT40 TDP1 CPT,IL1B secr inh,ClpP mod,DRD3 agonist,DT40 TDP1 no CPT,D3 antag
O=S(=O)(c1cccs1)N1CN(C2CCCCC2)c2nc3ccccc3nc21,?,?,/,4.3,?,15.8
Cc1ccc(CSCc2ccc(C(=O)NCCc3ccc(Cl)cc3)o2)cc1,?,/,-3.8%,-0.6,?,/
O=S(=O)(NCC(c1ccco1)N1CCN(c2ccccc2F)CC1)c1ccc(F)cc1 (configuration not stated),?,4.8,-6.5%,-5.2,?,-0.3
CCc1cc(-c2[nH]ncc2-c2ccc(OC)cc2)c(O)cc1O,?,-83.0*,-0.9%,1.4,18.4µM*,-5.2
CCc1nc2ccc(C(=O)NCc3ccc(OC)cc3)cn2c1N(CC)CCN(C)C,1.9%,-11.2,-10.7%,-4.5,-13.8%,9.6
Cc1cc(CN2CCN(c3cccc(C)c3C)CC2)cs1,23.1µM*,/,0.8%,-33.5,14.6µM*,/
CC(=O)c1cccc(NC(=O)c2cc(=O)[nH]c3ccc(S(=O)(=O)N4CCOCC4)cc23)c1,4.6%,33.6,-0.3%,4.9,-13.1%,-13.5
CCN1CCN(C(=O)c2cc3cc(F)ccc3[nH]2)CC1,?,-3.0,-0.7%,0.0,-29.3%,0.0
COCCCNC(=O)c1c(NC(=O)Cc2coc3c(C)c(C)ccc23)sc2c1CCCC2,16.4µM*,/,-9.6%,-11.4,16.4µM*,/
CCN1C(=O)c2ccccc2Sc2ccc(C(=O)NC(C)C)cc21,1.4%,-0.2,-0.7%,1.7,-0.3%,10.7
Cc1cc(NC(=O)CS(=O)(=O)c2cn(Cc3ccc(F)cc3)c3ccccc23)no1,20.6µM*,-1.3,-0.5%,0.1,10.3µM*,19.9
CC1NC(=O)c2cc3ccccc3cc2-n2c1nc1cc(Cl)ccc1c2=O (configuration not stated),20.6µM*,15.6,-9.0%,-6.5,?,8.1
O=C(CSc1cccc[n+]1[O-])Nc1cccc(Oc2ccccc2)c1,-5.2%,9.3,-0.3%,1.9,-9.4%,-0.9
O=C(COc1ccccc1)Nc1cccc(-c2nc3ccccc3[nH]2)c1,?,-100.7*,31.6µM*,0.5,23.1µM*,3.7
